BAZ2B inh: inhibitors of human BAZ2B bromodomain; Q9UIF8; AlphaScreen BAZ2B-H3K14Ac peptide displacement; Potency, µM (doses to about 114 µM), for inactives: at the highest dose activity change, negative = inhibition, usual class: inhibitors; 4.4% of 360,000 active; also: potency is read from the fitted curve at half-maximal effect; % is scaled to controls: 0 for no effect and ±100 for the full control effect; nearly all actives have a fitted effect of over 60% in size
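BAZ2B 50 nM plus b-H3(5-23)K14Ac 50 nM, PBS pH 7.4/0.01% Tween-20, 30 min RT; compound added (max 110 uM), 30 min RT; streptavidin donor/Ni-chelate acceptor beads 10 ug/mL final, 20 min dark; AlphaScreen read.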
PLK1 PBD inh: PLK1 (human) polo-box domain binding inhibition; P53350; Plk1 PBD binding of FITC phosphopeptide, fluorescence polarization; Potency, µM, for the others: max response, negative = inhibition, hits mostly inhibitors; 2.8% of 360,000 active; AID 720504; also: potency is read from the fitted curve at half-maximal effect; series mostly up to about 57 µM; % is scaled to controls: 0 for no effect and ±100 for the full control effect; nearly all actives have a fitted effect of over 65% in size
G9a inh: blocks human histone lysine methyltransferase G9a. Q96KQ7. G9a H3K9 monomethylation, AlphaScreen, 2 h. Potency, µM (series often up to 102 µM), for inactives: top-dose activity, negative = inhibition, most hits filed as inhibitors. 8.8% of 350,000 active; also: potency is read from the fitted curve at half-maximal effect; % is scaled to controls: 0 for no effect and ±100 for the full control effect; nearly all actives have a fitted effect of over 75% in size
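AlphaScreen read-out: biotin-H3K9 peptide (500 nM) methylation by 20 nM enzyme with 20 uM SAM, 2 h at room temperature after 15 min compound preincubation; anti-monomethyl H3K9 antibody plus donor/acceptor beads, 10 min dark.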
JMJD2A Tudor inh: blocks the human JMJD2A Tudor domain. O75164. AlphaScreen JMJD2A-Tudor / H3K4me3 peptide binding. Potency, µM (series often up to 114 µM), for the others: top-dose activity change, negative = inhibition, hits mostly inhibitors. 4.4% of 390,000 active. AID 504339; also: potency is read from the fitted curve at half-maximal effect; % is scaled to controls: 0 for no effect and ±100 for the full control effect; nearly all actives have a fitted effect of over 50% in size
HP1b chromo inh: inhibitors of HP1-beta chromodomain binding to methylated histone tails | P83916 | AlphaScreen HP1-beta / biotin-H3K9me3 peptide binding | Potency, µM (doses to about 114 µM), without a hit: top-dose activity change, negative = inhibition, hits mostly inhibitors | 0.56% of 390,000 active | AID 540317; also: potency is read from the fitted curve at half-maximal effect; nearly all actives have a fitted effect of over 70% in size
Target sequence (P83916 whole entry, looked up): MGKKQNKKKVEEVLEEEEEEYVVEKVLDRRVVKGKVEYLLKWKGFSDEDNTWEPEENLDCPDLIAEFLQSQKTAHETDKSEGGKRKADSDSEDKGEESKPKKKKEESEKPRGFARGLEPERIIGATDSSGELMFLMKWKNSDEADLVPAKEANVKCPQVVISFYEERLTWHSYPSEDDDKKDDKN
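Compound inhibition of the preformed complex between 50 nM HP1-beta and 50 nM biotinylated H3K9me3 peptide was read by AlphaScreen. Buffer was PBS pH 7.4 with 0.01% Tween-20. Incubations ran 30 min at room temperature, with 10 ug/mL donor/acceptor beads.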
PI5P4Ka inh: blocks human PI5P4K alpha kinase activity. PI5P4Kalpha enzyme, ADP-Glo luminescence, 60 min; active compounds read low. max response, %. 1.2% of 330,000 active. AID 652105; active = max response of -50% or lower; inconclusive = between -30% and -50%; inactive = -30% or higher; also: value at the top dose of about 77 µM; % is scaled to controls: 0 for no effect and ±100 for the full control effect
Target sequence (P48426 whole entry, looked up): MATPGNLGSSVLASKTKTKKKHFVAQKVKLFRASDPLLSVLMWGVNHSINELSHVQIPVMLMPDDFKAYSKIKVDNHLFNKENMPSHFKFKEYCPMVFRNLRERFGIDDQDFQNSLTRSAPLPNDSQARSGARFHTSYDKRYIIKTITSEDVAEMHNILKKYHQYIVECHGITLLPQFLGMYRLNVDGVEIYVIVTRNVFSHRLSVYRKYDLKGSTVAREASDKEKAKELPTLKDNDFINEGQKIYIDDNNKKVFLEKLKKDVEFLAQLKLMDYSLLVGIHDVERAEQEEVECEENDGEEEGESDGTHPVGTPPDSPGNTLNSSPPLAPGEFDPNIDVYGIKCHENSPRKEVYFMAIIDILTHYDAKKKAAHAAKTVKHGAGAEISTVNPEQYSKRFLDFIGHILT
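Single end-point luminescence (ADP-Glo) quantified ADP from PI5P4Kalpha turnover; ATP 5 microM final, 1 h at RT, 0.1% CHAPS and 0.28 mM EGTA in HEPES pH 7.4.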
An asterisk follows results filed as active; ? = inconclusive; . = not tested or not shown; ! = not active in a repeat; [ ] = another dose, or the depositor's remark. A selection: hits, their analogues and other compounds. The true share with any hit is near 12%. Unless noted, calls follow the shape of the dose curve; as a rule, active = well fitted curve in the direction sought with a large enough effect; inconclusive = small, poorly fitted or top-dose-only effect, or another doubt; inactive = no such curve, though single readings can be large; an effect the other way counts as inactive or inconclusive.

SMILES | BAZ2B inh | PLK1 PBD inh | G9a inh | JMJD2A Tudor inh | HP1b chromo inh | PI5P4Ka inh
O=C1CCC(C(=O)Nc2ccccc2)N1 (configuration not stated) | -2% | -19% | 24%[59 µM] | 1%[11.4 µM] | 59% | 4
CCOc1ccccc1N1CCN(Cc2ccc(OC)c(OC)c2OC)CC1 | ? | -7% | ? | 4µM* | ? | .
c1ccc(C2=Nn3c(nnc3-c3ccco3)SC2)cc1 | -27% | 30µM* | 32µM* | -24% | -15% | -7
CC(C)CC(=O)NCC1(N(C)C)CCCCC1 | 0% | . | 9%[59 µM] | -16% | 32% | .
COc1ccccc1-n1c(-c2ccccc2)c[nH]c1=S | ? | -3% | 0.89µM* | ? | 9% | -10
Cc1c(C(=O)NNC(=S)Nc2cccc(Cl)c2)nnn1-c1ccccc1 | 56µM* | -12% | 11µM* | ? | -5% | 0
CCCOC(=O)C1=C(C)NC2=C(C(=O)CCC2)C1c1ccc(N(C)C)cc1 (configuration not stated) | -51% | -6% | 40µM* | -32% | -7% | -2
Nc1c2c(nc3ccccc13)N(C1CCCCC1)CC2 | ? | ? | ? | 7.1µM* | -18% | -3
Cc1ccc(-c2onc3ccc(Cl)cc23)cc1 | 0% | -10% | 21%[59 µM] | -4% | 44% | 0
O=C(O)CCc1ccc(-c2ccc(F)cc2)n1CC1CCCO1 (configuration not stated) | -6% | -4% | ? | -24% | 7% | .
CC1=CC(C)(C)n2c(O)c(N=N)c3c(C)c(C)cc1c32 | 35µM* | -11% | -10%[12.7 µM] | ? | ? | 23
Cn1c(O)c(N=Nc2nc(-c3ccccc3)cs2)c2ccccc21 | ? | -15% | ? | ? | -17% | -5
C#CCN(C[C@@H]1[C@@H](OC(=O)NCC2CCCCC2)[C@@H](OC(=O)NCC2CCCCC2)Cn2c(=O)n(CCCCCC)c(=O)n21)S(=O)(=O)c1ccc(C)cc1 | . | -7% | . | . | . | 0
CCCC[C@@H]1CCCO[C@@](C(=O)NCc2ccc(S(C)(=O)=O)cc2)(C(F)(F)F)C1 | . | . | . | -9% | 16% | .
O=C(NCCCN1CCOCC1)c1ccccc1N1C(=O)[C@@H]2Cc3c([nH]c4ccccc34)C(c3cccc(Cl)c3)N2C1=O (some centres not stated) | ? | 6% | 17%[12.7 µM] | -34% | -8% | 1
O=C1OCC/C1=C\c1ccc2c(c1)OCO2 | 4% | -17% | -49%[2.33 µM] | -15% | 23% | 0
CCC1=NN(S(=O)(=O)c2ccc(C)cc2)C(O)(C(F)(F)F)C1 (configuration not stated) | -11% | -7% | 40µM* | 5% | 51% | 0
CCC1CCCCN1CCCNC(=O)c1c(O)nc2ccccn2c1=O (configuration not stated) | -17% | -2% | 79µM* | -9% | 23% | 3
O=C(CCl)N1N=C(c2ccco2)CC1c1cccs1 (configuration not stated) | -5% | -13% | 10µM* | -18% | 16% | -24
N#Cc1ccc(NC(=O)C2=COCCO2)cc1 | -4% | -15% | 1%[59 µM] | -4% | 29% | 1
Cc1ccc(S(=O)(=O)n2ccc3c(OCCOCCSCC(NC(=O)OC(C)(C)C)C(=O)O)cccc32)cc1 (configuration not stated) | 50µM* | -24% | -9%[12.7 µM] | -33% | -8% | -6
Oc1ccc(/C=N/Nc2ccnc3cc(Cl)ccc23)c(O)c1 | -11% | -8% | -5%[12.7 µM] | -15% | 3% | -17
Cc1[nH]c2ccccc2c1C(C[N+](=O)[O-])c1cccc(O)c1 (configuration not stated) | -38% | 7% | ? | -30% | 9% | 7
CN(C)CCCN(C(=O)c1ccc(S(=O)(=O)N2CCc3ccccc32)cc1)c1nc2c(Cl)cccc2s1 | ? | -19% | 40µM* | ? | -14% | 1
CCCC1(c2ccccc2)NC(=O)N(C/C=C/Cl)C1=O (configuration not stated) | -11% | 27µM* | -11% | ? | -14%[57 µM] | -8
SMILES | BAZ2B inh | PLK1 PBD inh | G9a inh | JMJD2A Tudor inh | HP1b chromo inh | PI5P4Ka inh
O=C(NCC1CCCO1)c1onc(CSc2ccccc2F)c1C(=O)O (configuration not stated) | 79µM* | -23% | 31%[0.501 µM] | -17% | 5% | -27
Oc1cc(-n2cccn2)c(O)cc1-n1cccn1 | 32µM* | ? | 0.71µM* | 0.79µM* | 2.8µM* | -4
CC(=O)c1ccc(NC(=O)Cn2cc3c(n2)CCCC3)cc1 | 1% | . | 4%[59 µM] | -13% | 18% | .
O=C(N/N=C/c1ccc(O)c([N+](=O)[O-])c1)c1ccncc1 | 23% | -9% | . | -14% | 29% | ?
CS(=O)(=O)c1ccc(NC(=O)c2cc3c(cc2Cl)N2CCCCCC2=NS3(=O)=O)cc1 | . | -7% | . | -4% | 26% | -7
CC(C)(C)c1ccc(C(=O)NNC(=S)NC(=O)c2cccnc2)cc1 | 4% | -19% | 10µM* | -26% | -14% | -19
COc1ccc(-c2cc(=O)oc3c(C)c(OCC(=O)N[C@@H](Cc4ccc(O)cc4)C(=O)O)ccc23)cc1 | -8% | -8% | . | -12% | 34% | -4
CCOc1ccc(N2C(=O)CC(N3CCN(c4ccccc4OC)CC3)C2=O)cc1 (configuration not stated) | -4%[0.457 µM] | -7% | . | -15% | 44% | -3
CC1CCc2onc(C(=O)N3CCN(c4ccc(Cl)cc4)CC3)c2C1 (configuration not stated) | 10%[57.1 µM] | . | -21%[59 µM] | -1% | 40% | .
Cc1cc(-c2csc(N)n2)c(C)n1Cc1ccco1 | ? | ? | 18µM* | ? | 5% | ?
COc1ccc(CCN2CN(S(=O)(=O)c3ccccc3)c3nc4ccccc4nc32)cc1 | -21% | -6% | ? | -21% | 20% | 5
CCOC(=O)c1cc(-c2ccccc2)n(CCC(=O)NC(C)CC)c1C (configuration not stated) | -32% | 1% | 1%[59 µM] | -19% | 3% | .
CC(C)c1ccccc1NC(=O)CN1C(=O)c2ccccc2C1=O | -8% | -14% | 14% | -17% | 69% | 3
O=C1NC[C@@H](CCCCN2CCN(CCC3CCCCC3)C(=O)C2=O)N(CC2CCCCC2)C1=O | . | -1% | . | . | . | -3
COc1ccc2[nH]c3c(=S)nc[nH]c3c2c1 | -31% | -21% | 3.5µM* | 1.6µM* | -21% | -28
O=[N+]([O-])c1ccc(Cl)cc1CN1CCCCCC1 | ? | -5% | 22µM* | 20µM* | ? | 1
S=C(N/N=C/c1ccccc1)N1CCOCC1 | ? | -1% | ? | 89µM* | 20% | -3
NS(=O)(=O)c1ccc(NN=C2CCN(Cc3ccccc3)CC2)c([N+](=O)[O-])c1 | 8% | 3% | 45µM* | -25% | 5% | 1
O=c1cc(-c2cccc(F)c2)[nH]c2ccccc12 | 2% | -4% | 32µM*! | -14% | 57% | 1

Source: PubChem BioAssay
